Results: article PMC5540273 (PLoS ONE, 2017)

Tested on: BMPR2
Conditions: concentration: 1 μM, replicates: in singlicate; n = 1
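Also: KINOMEscan kinase panel screen.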

Compound	%Inh
Cc1cccc(-c2cc(-c3c[nH]nc3-c3ccccn3)ccn2)c1 [GW679395]	1%
COc1ccc(-c2coc3ccc(-c4nnc(SCc5cccc(C#N)c5)o4)cc23)cc1	18%
COc1ccc(CNC(=O)NC2CCN(c3ccnc(Nc4ccc(F)cc4)n3)C2)cc1 (stereo not drawn) [GSK1379706]	22%
COc1cc2ncn(-c3cc(OCc4ccncc4Br)c(C(N)=O)s3)c2cc1OC [GW854278]	13%
Cc1nnc(-c2ccc(C)c(-c3ccc(C(=O)O)cc3)c2)o1 [GW608005]	0%
COc1cc2ncn(-c3cc(OCCCc4ccccc4)c(C(N)=O)s3)c2cc1OC [GSK205189]	0%
Cc1cc(Nc2nc(-c3cccc(C)n3)nc3ccccc23)ccn1 [GW872411]	0%
Cc1ccc(-c2ccc3c(ccc4sc5c(c43)NC[C@@H](C)N=C5N(C)C)n2)cn1	0%
CCc1ccc(-c2ccc3c(c2)-c2nn(C)cc2S(=O)(=O)N3C)cc1	0%
Nc1n[nH]c2ncc(-c3ccccc3)cc12 [SB-517081]	34%
Nc1ncnc2c1ncn2-c1cccc2ccccc12 [SKF-97184]	35%
O=C(NCCNc1ccnc(Nc2ccc(F)cc2)n1)Nc1ccc2c(c1)OCO2 [GSK1379882]	0%
O=C(Nc1n[nH]c2nc(-c3ccccc3)c(Br)cc12)C1CC1 [SB-708998]	0%
Cl.NS(=O)(=O)c1cccc(Nc2cc(-c3ccc(F)cc3)n[nH]2)c1 [GW824645]	45%
O=C(Nc1ccc2c(c1)OCO2)NC1CCN(c2ccnc(NCc3ccc(F)cc3)n2)CC1 [GSK1379859]	0%
CC(C)(C)c1ccc(C(=O)Nc2cn3cc(-c4ccccc4)ccc3n2)cc1	0%
C[C@@H]1CC[C@H](C(=O)NC2CCCCC2)CN1c1cc(-c2ccc3c(N)n[nH]c3c2)nc(N)n1 [GSK2291363]	0%
O=C(Nc1n[nH]c2nc(-c3ccccc3)c(Cl)cc12)C1CC1 [SB-734909]	0%

Compound	%Inh
COC(=O)c1c(-c2ccccc2)c2cc(Br)ccc2c(=O)n1Cc1ccc(NC(=O)CCC(=O)O)cc1	7%
O=C(Nc1n[nH]c2cc(-c3ccccc3F)ccc12)C1CC1 [SB-733371]	0%
Cc1nc(N(C)[C@H]2CN(C(=O)CC#N)CC[C@H]2C)c2cc[nH]c2n1	8%
Cc1nn2c(=O)cc(N3CCOCC3)nc2n1Cc1cccc(Cl)c1Cl [GSK2342769]	4%
Cc1cccc(-c2nc(Nc3ccc4c(cnn4C)c3)c3ccccc3n2)n1 [GW876731]	1%
FC(F)(F)c1ccc(-c2ncn(CCCN3CCOCC3)c2-c2ccncc2)cc1 [SB-217780]	39%
COc1cc(Nc2ccnc3ccc(C(F)(F)F)cc23)cc(OC)c1OC [GW577382]	22%
CCS(=O)c1ccc(-c2coc3ccc(-c4nnc(C)o4)cc23)cc1 (stereo not drawn)	15%
O=c1cc(N2CCOCC2)nc2n(Cc3ccc(F)c(Cl)c3)ccn12 [GSK2297099]	0%
CCC(=O)c1c(-c2ccccc2)c2cc(Cl)ccc2c(=O)n1Cc1cc(S(C)(=O)=O)n(CCC(C)(C)O)n1	9%
Cn1c(=O)c(F)c(Nc2ccc(I)cc2F)c2c(=O)n(OC[C@H](O)CO)cnc21	0%
COc1cc(OC)cc(-c2cc3cnc(N)nc3nc2NC(=O)NC(C)(C)C)c1	0%
Fc1cccc(CSc2nnc(-c3ccc4c(c3)CCO4)o2)c1	0%
COc1cc(Nc2nccc(N3CCC(NC(=O)C4COc5ccccc5O4)C3)n2)cc(OC)c1OC (stereo not drawn) [GSK1379761]	26%
O=C1NC(=O)C(c2ccccc2)=C1Nc1cccc(O)c1 [SB-390534]	10%
CN(C)c1cc(-c2ccc3c(N)n[nH]c3c2)nc(N)n1 [GSK2219329]	0%
Cc1ccc(Oc2ccc(Nc3ncnc4cc[nH]c34)cc2C)cn1	13%
CN1C(=O)C(Nc2ccccc2)=C(c2ccccc2)C1=O [SB-300079]	14%

Tested on: BMX
Conditions: concentration: 1 μM, replicates: in singlicate; n = 1

Compound	%Inh
Cc1cccc(-c2cc(-c3c[nH]nc3-c3ccccn3)ccn2)c1 [GW679395]	0%
COc1ccc(-c2coc3ccc(-c4nnc(SCc5cccc(C#N)c5)o4)cc23)cc1	28%
COc1ccc(CNC(=O)NC2CCN(c3ccnc(Nc4ccc(F)cc4)n3)C2)cc1 (stereo not drawn) [GSK1379706]	26%
COc1cc2ncn(-c3cc(OCc4ccncc4Br)c(C(N)=O)s3)c2cc1OC [GW854278]	10%
Cc1nnc(-c2ccc(C)c(-c3ccc(C(=O)O)cc3)c2)o1 [GW608005]	0%
COc1cc2ncn(-c3cc(OCCCc4ccccc4)c(C(N)=O)s3)c2cc1OC [GSK205189]	11%
Cc1cc(Nc2nc(-c3cccc(C)n3)nc3ccccc23)ccn1 [GW872411]	0%
Cc1ccc(-c2ccc3c(ccc4sc5c(c43)NC[C@@H](C)N=C5N(C)C)n2)cn1	0%
CCc1ccc(-c2ccc3c(c2)-c2nn(C)cc2S(=O)(=O)N3C)cc1	0%
Nc1n[nH]c2ncc(-c3ccccc3)cc12 [SB-517081]	0%
Nc1ncnc2c1ncn2-c1cccc2ccccc12 [SKF-97184]	0%
O=C(NCCNc1ccnc(Nc2ccc(F)cc2)n1)Nc1ccc2c(c1)OCO2 [GSK1379882]	7%
O=C(Nc1n[nH]c2nc(-c3ccccc3)c(Br)cc12)C1CC1 [SB-708998]	7%
Cl.NS(=O)(=O)c1cccc(Nc2cc(-c3ccc(F)cc3)n[nH]2)c1 [GW824645]	0%
O=C(Nc1ccc2c(c1)OCO2)NC1CCN(c2ccnc(NCc3ccc(F)cc3)n2)CC1 [GSK1379859]	3%
CC(C)(C)c1ccc(C(=O)Nc2cn3cc(-c4ccccc4)ccc3n2)cc1	13%
C[C@@H]1CC[C@H](C(=O)NC2CCCCC2)CN1c1cc(-c2ccc3c(N)n[nH]c3c2)nc(N)n1 [GSK2291363]	21%
O=C(Nc1n[nH]c2nc(-c3ccccc3)c(Cl)cc12)C1CC1 [SB-734909]	1%

Compound	%Inh
COC(=O)c1c(-c2ccccc2)c2cc(Br)ccc2c(=O)n1Cc1ccc(NC(=O)CCC(=O)O)cc1	2%
O=C(Nc1n[nH]c2cc(-c3ccccc3F)ccc12)C1CC1 [SB-733371]	0%
Cc1nc(N(C)[C@H]2CN(C(=O)CC#N)CC[C@H]2C)c2cc[nH]c2n1	0%
Cc1nn2c(=O)cc(N3CCOCC3)nc2n1Cc1cccc(Cl)c1Cl [GSK2342769]	12%
Cc1cccc(-c2nc(Nc3ccc4c(cnn4C)c3)c3ccccc3n2)n1 [GW876731]	7%
FC(F)(F)c1ccc(-c2ncn(CCCN3CCOCC3)c2-c2ccncc2)cc1 [SB-217780]	1%
COc1cc(Nc2ccnc3ccc(C(F)(F)F)cc23)cc(OC)c1OC [GW577382]	16%
CCS(=O)c1ccc(-c2coc3ccc(-c4nnc(C)o4)cc23)cc1 (stereo not drawn)	18%
O=c1cc(N2CCOCC2)nc2n(Cc3ccc(F)c(Cl)c3)ccn12 [GSK2297099]	5%
CCC(=O)c1c(-c2ccccc2)c2cc(Cl)ccc2c(=O)n1Cc1cc(S(C)(=O)=O)n(CCC(C)(C)O)n1	33%
Cn1c(=O)c(F)c(Nc2ccc(I)cc2F)c2c(=O)n(OC[C@H](O)CO)cnc21	0%
COc1cc(OC)cc(-c2cc3cnc(N)nc3nc2NC(=O)NC(C)(C)C)c1	0%
Fc1cccc(CSc2nnc(-c3ccc4c(c3)CCO4)o2)c1	0%
COc1cc(Nc2nccc(N3CCC(NC(=O)C4COc5ccccc5O4)C3)n2)cc(OC)c1OC (stereo not drawn) [GSK1379761]	16%
O=C1NC(=O)C(c2ccccc2)=C1Nc1cccc(O)c1 [SB-390534]	15%
CN(C)c1cc(-c2ccc3c(N)n[nH]c3c2)nc(N)n1 [GSK2219329]	13%
Cc1ccc(Oc2ccc(Nc3ncnc4cc[nH]c34)cc2C)cn1	20%
CN1C(=O)C(Nc2ccccc2)=C(c2ccccc2)C1=O [SB-300079]	0%
